These results are taken from PubChem BioAssay (NCI).

Each structure is given as a SMILES string. This is part of a sample that, as a whole, favours compounds with a hit. Of some 83,000 tested, about 20% had one in any assay.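 Activity criterion: percent growth below 10, measured after cells in 96-well plates were exposed to a single compound concentration for 48 hours.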 A number with no mark means an inactive call. The source made the active and inactive calls.

Test systems include NCI-H23 lung; NCI-H322M lung; HOP-62 NSCLC; NCI-H460 lung; HOP-92 NSCLC; NCI-H522 lung; A549/ATCC NSCLC; 786-0 renal; COLO 205 colon; DU-145 prostate; K-562 leukemia; MALME-3M melanoma; MDA-MB-231 breast; RXF 393 renal; SF-268 CNS; SF-295 CNS; SF-539 CNS; UACC-257 melanoma; M14 melanoma.
Experiment in all cases: NCI-60 one-dose screen, 48 h (100 = growth as untreated, 0 = no growth, -100 = all killed)
Common to all, as to details: 10 µM unless noted

On to `O=C1CCC(c2c(O)cc(O)c3c(=O)c(O)c(-c4ccc(O)c(O)c4)oc23)N1` (centres undefined), for which the growth with NCI-H23 lung was 94.7%; in the experiment with NCI-H322M lung it was 92.8%; in the experiment on HOP-62 NSCLC, 84.3%; in the experiment on NCI-H460 lung, 105%; in the experiment on HOP-92 NSCLC, 91.9%; with NCI-H522 lung, 70.9%. In addition, the growth with A549/ATCC NSCLC is 81.1%; with 786-0 renal, 99.6%; with COLO 205 colon, 112%; in the experiment on DU-145 prostate, 105%; in the experiment on K-562 leukemia it was 96.1%; in the experiment on MALME-3M melanoma, 89.6%. Further, the growth with MDA-MB-231 breast is 118%; in the experiment on RXF 393 renal, 99.8%; in the experiment with SF-268 CNS it was 96.4%; in the experiment with SF-295 CNS, 101%; in the experiment with SF-539 CNS it was 103%; in the experiment with UACC-257 melanoma it was 86.1%. For the same compound, the growth in the experiment on M14 melanoma was 101%.

`CC(=O)CC/C=C(\C)[C@H](O)[C@H](C)C(=O)O[C@H]1C[C@H](C)C=C2C=C[C@@]3(C)O[C@@H](O)CC(=O)[C@]3(C)[C@H]21`: the growth was -35.8% (active) in the experiment with NCI-H23 lung; -17.6% (active) with NCI-H322M lung; -31.8% (active) in the experiment with HOP-62 NSCLC; -16.6% (active) in the experiment on NCI-H460 lung; -32.5% (active) with HOP-92 NSCLC; -43.4% (active) with NCI-H522 lung. The growth was -10.6% (active) with A549/ATCC NSCLC; -49.7% (active) in the experiment on 786-0 renal; -45.6% (active) with COLO 205 colon; -22% (active) in the experiment on DU-145 prostate; -8.89% (active) with K-562 leukemia; -82.5% (active) in the experiment with MALME-3M melanoma. Besides, the growth with MDA-MB-231 breast is -39.2% (active); in the experiment on RXF 393 renal, -88% (active); with SF-268 CNS it was -21.5% (active); in the experiment on SF-295 CNS it was -22.7% (active); in the experiment on SF-539 CNS, -35.2% (active); with UACC-257 melanoma, -33.7% (active). The growth in the experiment with M14 melanoma is -84.2% (active).

In the case of `Cn1cnc([N+](=O)[O-])c1N1c2ccncc2Sc2ccncc21`, the growth in the experiment with NCI-H23 lung was 91.2%; in the experiment on NCI-H322M lung it was 110%; with HOP-62 NSCLC, 93.3%; with NCI-H460 lung, 106%; in the experiment with HOP-92 NSCLC, 77.1%; in the experiment with NCI-H522 lung it was 72.5%. For the same compound, the growth was 104% in the experiment with A549/ATCC NSCLC; 110% in the experiment with 786-0 renal; 89.6% in the experiment on COLO 205 colon; 108% with DU-145 prostate; 83.2% in the experiment with K-562 leukemia; 84% with MALME-3M melanoma. Also, the growth was 85.1% with MDA-MB-231 breast; 100% in the experiment on RXF 393 renal; 101% in the experiment on SF-268 CNS; 86.7% with SF-295 CNS; 96.3% in the experiment on SF-539 CNS; 101% in the experiment on UACC-257 melanoma. For the same compound, the growth with M14 melanoma is 101%.

In the case of `NC(=NCCCOc1ccc(F)cc1)Nc1ccc(Cl)c(Cl)c1`, the growth in the experiment on NCI-H23 lung was 67.9%; with NCI-H322M lung it was 69.3%; in the experiment on HOP-62 NSCLC it was 78.7%; with NCI-H460 lung it was 74.3%; in the experiment with HOP-92 NSCLC, 16.5%; with NCI-H522 lung it was 67.6%. The growth was 82.5% with A549/ATCC NSCLC; 67.6% in the experiment on 786-0 renal; -57.7% (active) in the experiment with COLO 205 colon; 80.2% with DU-145 prostate; 12.6% in the experiment with K-562 leukemia; 98.1% with MALME-3M melanoma. The growth with MDA-MB-231 breast was 44%; in the experiment on RXF 393 renal, 68.6%; in the experiment on SF-268 CNS, 54.9%; in the experiment on SF-295 CNS it was 76.6%; with SF-539 CNS, 79.1%; in the experiment on UACC-257 melanoma, 77.2%. Further, the growth in the experiment with M14 melanoma is 63.6%.

Regarding `CCOC(=O)NNc1nncc2ccccc12`, the growth in the experiment with NCI-H23 lung is 95.4%; with NCI-H322M lung it was 102%; with HOP-62 NSCLC, 102%; in the experiment on NCI-H460 lung it was 110%; with HOP-92 NSCLC it was 95.1%; in the experiment with NCI-H522 lung, 103%. Also, the growth in the experiment on A549/ATCC NSCLC was 104%; in the experiment on 786-0 renal, 99.1%; in the experiment with COLO 205 colon, 105%; in the experiment on DU-145 prostate, 115%; with K-562 leukemia, 81.9%; in the experiment on MALME-3M melanoma, 99.5%. Also, the growth was 101% in the experiment with MDA-MB-231 breast; 109% in the experiment with RXF 393 renal; 107% in the experiment on SF-268 CNS; 103% in the experiment on SF-295 CNS; 108% in the experiment on SF-539 CNS; 93.3% in the experiment on UACC-257 melanoma. The growth with M14 melanoma is 108%.

As for `COc1ccc(-c2[nH]c3ccccc3c2/C=C(\C#N)S(=O)(=O)c2ccccc2)cc1`, the growth with NCI-H23 lung was 17.5%; in the experiment with NCI-H322M lung, 61.9%; with HOP-62 NSCLC, 35.5%; in the experiment with NCI-H460 lung it was 3.97% (active); in the experiment on HOP-92 NSCLC, 65.5%; in the experiment with NCI-H522 lung, 26.8%. Further, the growth in the experiment with A549/ATCC NSCLC is 33.9%; in the experiment with 786-0 renal, 22.1%; in the experiment with COLO 205 colon, -39.4% (active); in the experiment on DU-145 prostate, 12.3%; with K-562 leukemia, 33.8%; with MALME-3M melanoma, 73.6%. For the same compound, the growth in the experiment on MDA-MB-231 breast is 31.5%; in the experiment on RXF 393 renal, -12.2% (active); in the experiment on SF-268 CNS, 45.1%; in the experiment with SF-295 CNS, -11.5% (active); with SF-539 CNS it was -30.7% (active); with UACC-257 melanoma it was 73.2%. The growth in the experiment on M14 melanoma is 20.2%.

On to `COc1ccc(C2=NN(C(=O)COc3ccc(Cl)cc3)C(O)(c3cc(F)c(Cl)cc3Cl)C2)cc1OC` (centres undefined), for which the growth in the experiment on NCI-H23 lung was 49.7%; in the experiment on NCI-H322M lung, 88.8%; in the experiment on HOP-62 NSCLC it was 75.4%; with NCI-H460 lung, 32.9%; in the experiment with HOP-92 NSCLC, -44.8% (active); in the experiment with NCI-H522 lung it was -66.4% (active). The growth in the experiment on A549/ATCC NSCLC was 81.3%; in the experiment with 786-0 renal it was -74.9% (active); with COLO 205 colon, -56.6% (active); in the experiment on DU-145 prostate, 9.5% (active); in the experiment on K-562 leukemia, -66.5% (active); with MALME-3M melanoma, 6.18% (active). In addition, the growth with MDA-MB-231 breast was 30%; with RXF 393 renal, -90.8% (active); in the experiment on SF-268 CNS, 4.05% (active); in the experiment with SF-295 CNS it was 75.7%; in the experiment with SF-539 CNS, 30.5%; in the experiment with UACC-257 melanoma, 107%. Moreover, in the experiment with M14 melanoma, the growth is -13.4% (active).

With `CC(C)(C)C(=O)Nc1nc2c(s1)CCc1ccn(S(=O)(=O)c3ccccc3)c1-2`, the growth in the experiment on NCI-H23 lung was 82.5%; with NCI-H322M lung it was 83.3%; in the experiment with HOP-62 NSCLC, 93.4%; in the experiment on NCI-H460 lung, 96.2%; in the experiment with HOP-92 NSCLC it was 96.2%; in the experiment with NCI-H522 lung it was 66.7%. Further, the growth in the experiment on A549/ATCC NSCLC was 76.6%; in the experiment on 786-0 renal, 81.8%; in the experiment on COLO 205 colon, 112%; with DU-145 prostate it was 99.1%; with K-562 leukemia it was 69%; with MALME-3M melanoma, 99.6%. Besides, the growth in the experiment with MDA-MB-231 breast is 95.8%; in the experiment with RXF 393 renal, 116%; with SF-268 CNS, 89.5%; with SF-295 CNS, 91.7%; in the experiment with SF-539 CNS, 99.4%; with UACC-257 melanoma, 95%. In the experiment with M14 melanoma, the growth is 96.1%.

For `COc1cc(/C=C/C(=O)c2ccc(Oc3ncnc4ccccc34)cc2)cc(OC)c1OC`, the growth with NCI-H23 lung was 80.3%; with NCI-H322M lung, 69.5%; in the experiment with HOP-62 NSCLC it was 81.9%; in the experiment with HOP-92 NSCLC, 109%; in the experiment on NCI-H522 lung, 52.7%; with A549/ATCC NSCLC, 73.1%. In addition, the growth in the experiment on 786-0 renal is 82.2%; with COLO 205 colon, 109%; in the experiment on DU-145 prostate it was 21.4%; with K-562 leukemia, 12.1%; in the experiment on MALME-3M melanoma, 98.9%; in the experiment with MDA-MB-231 breast, 86.5%. The growth with RXF 393 renal is 84.3%; in the experiment on SF-268 CNS, 81.1%; in the experiment on SF-295 CNS it was 86.7%; with SF-539 CNS, 63.6%; in the experiment on UACC-257 melanoma, 93.3%; in the experiment with M14 melanoma, 73.8%.

On to `Fc1ccc(Nc2ncnc3ccc(-c4cn[nH]c4)cc23)cc1Cl`, for which the growth was 80.3% with NCI-H23 lung; 15.9% with NCI-H322M lung; 66.2% with HOP-62 NSCLC; 55.5% with NCI-H460 lung; 54.6% with HOP-92 NSCLC; 10.3% with NCI-H522 lung. Moreover, the growth in the experiment with A549/ATCC NSCLC is 49.5%; with 786-0 renal, 61.5%; with COLO 205 colon, 60.7%; with DU-145 prostate, 50.8%; in the experiment on K-562 leukemia, 66.5%; in the experiment with MALME-3M melanoma, 54.9%. Also, the growth with MDA-MB-231 breast was 63.5%; in the experiment on RXF 393 renal, 40.3%; in the experiment with SF-268 CNS, 59.6%; in the experiment with SF-295 CNS, 56.3%; in the experiment with SF-539 CNS, 49.7%; in the experiment on UACC-257 melanoma, 89.5%. Also, in the experiment with M14 melanoma, the growth is 58.7%.
